Results filed as inconclusive are left out. Activity calls are given as the source filed them. How the source made its calls: active means hit-call score of the fitted dose curve at least 0.9, where 1 is the maximum; inconclusive means response in the unintended direction; inactive means score below 0.9.
Target: Estrogen receptor (Homo sapiens) (UniProt P03372)
Test: CCTE_Deisenroth_AIME_384WELL_LUC_Active: CCTE's 384-well Estrogen Receptor Transactivation Assay with AIME metabolic competence (ERTA luciferase; metabolism positive), Deisenroth Lab (AID 2284030)
Experimental: CCTE_Deisenroth_AIME_384WELL (AIME metabolism assay) is a cell-based, single-readout assay that uses VM7Luc4E2, a human mammary gland/breast cell line, with measurements taken at 24 hour after chemical dosing in a 384-well plate.CCTE_Deisenroth_AIME_384WELL_LUC_Active is one of four assay components measured or calculated from the CCTE_Deisenroth_AIME_384WELL assay. It is designed to make measurements of luciferase induction, a form of inducible reporter, as detected with bioluminescence signals by luciferase-coupled ATP quantitation technology.CCTE_Deisenroth_AIME_384WELL_LUC_Active is a component of the CCTE_Deisenroth_AIME_384WELL assay that measures the effect of retroftting the VM7Luc ERTA assay with the Alginate Immobolization of Metabolic Enzymes (AIME) metabolism method. AIME is optimized to impart phase I hepatic metabolism using phenobarbital/beta-naphthoflavone induced hepatic S9 from male Sprague Dawley rats. Parent chemicals are incubated for 2 hours in the AIME assay prior to transfer to the VM7Luc ERTA assay plate. […] This endpoint evaluates reporter induction in metabolism positive mode. Using a type of inducible reporter in VM7Luc cells, gain-of-signal activity can be used to understand changes in the reporter gene as they relate to xenobiotic metabolism and the gene ESR1. This assay endpoint, CCTE_Deisenroth_AIME_384WELL_LUC_Active, was analyzed in the positive analysis fitting direction relative to 17beta-estradiol as the positive control in the ERTA assay. To generalize the intended target to other relatable targets, this assay endpoint is annotated to the nuclear receptor intended target family, where the subfamily is steroidal.
The AIME procedure consists of a preparative "pre-stamping" step using a barium chloride/poly-L-lysine (PLL) solution followed by "stamping" the lid in alginate-hepatic S9 (metabolism positive) or alginate-water (metabolism negative) to form microspheres. Once stamping is completed, the AIME lids are placed in duplicate microplates (metabolism positive or negative) containing chemical solutions and incubated for two hours to facilitate metabolic reactions. The conditioned medium, containing parent chemical or metabolites, is then transferred to the cell-based VM7Luc Estrogen Receptor Transactivation Assay (ERTA) for 24 hours. A typical experimental design tests a 10-point concentration series (0.002 - 200 uM) for 8 compounds (96-well format)1 or 32 compounds (384-well format)2 in single technical replicate. AIME assay controls include trans-stilbene (bioactivated control) and ethylparaben (bioinactivated control). ERTA assay plate controls include 17-beta estradiol (positive control) and DMSO (solvent control). Experiments typically comprise a minimum of four experimental replicates (n=4).

Estrogen receptor (Homo sapiens), sequence (P03372 whole entry, looked up): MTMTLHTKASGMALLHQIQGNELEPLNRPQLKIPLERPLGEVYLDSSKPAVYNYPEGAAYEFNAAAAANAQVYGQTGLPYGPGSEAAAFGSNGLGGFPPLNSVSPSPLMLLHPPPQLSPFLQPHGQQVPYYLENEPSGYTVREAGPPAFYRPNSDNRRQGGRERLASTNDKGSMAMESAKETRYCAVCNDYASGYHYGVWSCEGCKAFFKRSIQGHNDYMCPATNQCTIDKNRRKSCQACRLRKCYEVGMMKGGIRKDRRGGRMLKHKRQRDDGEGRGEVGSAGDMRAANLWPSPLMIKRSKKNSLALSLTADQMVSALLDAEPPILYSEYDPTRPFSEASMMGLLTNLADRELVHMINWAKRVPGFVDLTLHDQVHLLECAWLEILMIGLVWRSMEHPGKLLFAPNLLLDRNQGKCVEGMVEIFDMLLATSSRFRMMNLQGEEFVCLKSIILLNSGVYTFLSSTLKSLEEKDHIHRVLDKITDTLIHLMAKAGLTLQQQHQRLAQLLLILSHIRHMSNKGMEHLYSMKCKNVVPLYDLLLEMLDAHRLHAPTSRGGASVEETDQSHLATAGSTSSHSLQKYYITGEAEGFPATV

Compound	outcome	AC50
Cc1ccc(N)cc1O	inactive	–
CCCCCCCCO	inactive	–
O=C(O)c1cccc(Oc2ccccc2)c1	inactive	–
Nc1ccc(Nc2ccccc2)cc1	–	114 µM (active)
COc1ccc2sc(C(=O)Nc3nnn[nH]3)c(OC(C)C)c2c1	inactive	–
Cn1c(=O)cc(Oc2ccc(F)cc2F)c2cnc(NCC(C)(C)O)nc21	inactive	–
O=c1n(CC2CO2)c(=O)n(CC2CO2)c(=O)n1CC1CO1 (configuration not stated)	inactive	–
CC(C)CCO	inactive	–
O=c1[nH]c2ccc(S(=O)CCN3CCC(Cc4ccc(F)cc4)CC3)cc2o1 (configuration not stated)	inactive	–
COc1cccc(-c2ccc(/C=C\CN3CCCCCC3)cc2Cl)c1	inactive	–
CCCC(=O)OCC	inactive	–
C=CC(=C)CCC=C(C)C	inactive	–

Source: PubChem BioAssay (EPA / NIEHS)
